Shn3 3UTR inh: reduces Shn3 3'UTR luciferase signal in osteoblasts | Clone20 osteoblast Shn3 3'UTR firefly luciferase, 24 h | inhibition, % at 12.5 µM | actives 0.52% (n = 360,000);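 active = mean inhibition of at least 75% with every replicate also reaching 75%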;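 also: 0% = median of neutral control wells and 100% = pilot-screen positive control compound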
N-glyco inh: blocks N-linked glycosylation in D54 reporter cells; D54 ERlucT glycosylation luciferase reporter, 24 h; percent of 100 nM tunicamycin response; reporter increase, % at 12.5 µM; actives 0.23% (n = 360,000); AID 588692;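 active = mean luciferase reporter signal, scaled so untreated is 0 and the glycosylation-blocking control 100, at or above a set limit in every replicate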;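 also: luciferase carries N-glycosylation sites so blocking glycosylation raises the light; 0% = median of neutral control wells and 100% = median of 100 nM tunicamycin wells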
PAX8 reporter: lowers PAX8-driven luciferase in RMG-I cells; AID 652154; inhibition, % at 12.6 µM; actives 1.2% (n = 360,000); RMG-I TPO-luciferase reporter, SteadyGlo, 24 h;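 active = mean replicate inhibition at least 60% with every replicate also reaching 60%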;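 also: luciferase light reporting Pax8 driven TPO promoter activity; plate controls were median of neutral control wells for no effect and mitoxantrone controls for full effect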
Env fusion inh: blocks HIV Env-driven cell-cell fusion | actives 1.1% (n = 360,000) | inhibition, % at 12.3 µM | HeLa-JRFL Env/CEM21 cell fusion, luciferase;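 active = mean replicate inhibition score of at least 50 and every replicate individually at or above 50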;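 also: 0% = plate neutral controls and 100% = maraviroc near 300 nM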
EBV LMP1 NFkB: Epstein-Barr LMP1 NF-kappaB reporter inhibition | actives 0.69% (n = 350,000) | inhibition, % at 12.5 µM | AID 504558 | LMP1-induced NF-kappaB luciferase reporter cells, luminescence; in the data active = inhibition above about 41%;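 also: 0% = neutral control wells and 100% = reference inhibitor control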
NSD2 HMT inh: blocks human histone methyltransferase NSD2; O96028; inhibition, % at 12.5 µM; actives 0.54% (n = 310,000); NSD2 peptide methylation, AlphaScreen, 120 min; in the data active = inhibition above about 50%
Target sequence (O96028 whole entry, looked up): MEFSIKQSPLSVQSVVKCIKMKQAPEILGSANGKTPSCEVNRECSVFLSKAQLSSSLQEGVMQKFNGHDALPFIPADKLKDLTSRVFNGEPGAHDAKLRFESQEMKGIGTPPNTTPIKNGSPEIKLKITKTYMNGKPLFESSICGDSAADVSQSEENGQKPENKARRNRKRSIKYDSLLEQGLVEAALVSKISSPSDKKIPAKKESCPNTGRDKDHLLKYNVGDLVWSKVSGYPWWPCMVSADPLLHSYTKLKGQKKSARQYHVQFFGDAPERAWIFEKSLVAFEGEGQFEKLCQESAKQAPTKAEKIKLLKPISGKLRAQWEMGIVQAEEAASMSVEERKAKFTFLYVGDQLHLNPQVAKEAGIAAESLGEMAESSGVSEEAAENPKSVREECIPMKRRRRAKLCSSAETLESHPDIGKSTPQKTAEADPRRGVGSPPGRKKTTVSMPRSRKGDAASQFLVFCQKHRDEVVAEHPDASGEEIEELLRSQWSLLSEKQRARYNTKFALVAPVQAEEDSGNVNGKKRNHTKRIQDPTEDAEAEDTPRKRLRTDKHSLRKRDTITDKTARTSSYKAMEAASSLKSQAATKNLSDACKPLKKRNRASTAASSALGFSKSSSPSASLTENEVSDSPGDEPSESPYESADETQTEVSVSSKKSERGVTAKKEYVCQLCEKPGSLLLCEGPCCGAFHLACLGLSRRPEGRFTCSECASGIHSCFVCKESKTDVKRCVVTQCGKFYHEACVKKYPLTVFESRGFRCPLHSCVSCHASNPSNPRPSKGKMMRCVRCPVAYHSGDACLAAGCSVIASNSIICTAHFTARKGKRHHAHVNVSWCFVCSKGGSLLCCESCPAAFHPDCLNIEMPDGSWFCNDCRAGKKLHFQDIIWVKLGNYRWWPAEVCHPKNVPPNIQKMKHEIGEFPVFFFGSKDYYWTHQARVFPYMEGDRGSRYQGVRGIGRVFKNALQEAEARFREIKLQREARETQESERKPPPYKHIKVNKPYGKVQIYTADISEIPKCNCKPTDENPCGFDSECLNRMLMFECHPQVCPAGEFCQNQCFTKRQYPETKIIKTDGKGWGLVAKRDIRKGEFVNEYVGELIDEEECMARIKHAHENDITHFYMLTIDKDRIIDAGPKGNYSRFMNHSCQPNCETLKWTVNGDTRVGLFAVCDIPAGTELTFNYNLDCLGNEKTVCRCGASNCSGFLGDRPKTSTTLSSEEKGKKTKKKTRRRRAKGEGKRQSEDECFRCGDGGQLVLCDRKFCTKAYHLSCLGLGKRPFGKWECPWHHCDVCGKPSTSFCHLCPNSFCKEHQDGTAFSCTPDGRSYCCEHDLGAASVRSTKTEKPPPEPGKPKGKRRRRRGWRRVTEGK
* hit, by the source's call; i = inactive; ? = inconclusive; · = no result given; ! = repeats disagree; [ ] = dose if it differs, or a comment. Compounds with a hit are over-represented: about 2.8% of the library has one in this group of screens.

SMILES	Shn3 3UTR inh	N-glyco inh	PAX8 reporter	Env fusion inh	EBV LMP1 NFkB	NSD2 HMT inh
Cc1nc2ncccn2c1-c1csc(Nc2ccc(N(C)C)cc2)n1	33	51*	12	-104	-1	25
Cc1cc(NC(=O)c2ccccc2F)n(-c2nc3ccccc3[nH]2)n1	5	3	-18	-72	-1	-4
O=C(Nc1ccc2c(c1)[C@@H]1C[C@H](CC(=O)N3CCOCC3)O[C@@H](CO)[C@@H]1O2)Nc1ccccc1F	·	·	-4	0[16.7 µM]	·	·
N#C/C(=C\c1cccs1)C(=O)c1ccccc1Cl	·	·	64*	-173	·	-5
C[C@H](CO)N1C[C@H](C)[C@@H](CN(C)Cc2ccc(C(F)(F)F)cc2)OCCCC[C@H](C)Oc2ccc(NC(=O)Nc3ccc(F)cc3)cc2C1=O	·	·	88*	30[16.7 µM]	·	·
CC(C)NC(=O)N(C)C[C@@H]1Oc2c(NC(=O)Nc3cccc4ccccc34)cccc2C(=O)N([C@@H](C)CO)C[C@H]1C	·	·	6	5[16.7 µM]	·	·
CCNc1ccc(Br)cc(C(=O)/C=C/c2ccc(Cl)cc2Cl)c1=O	-11	6	·	-245	49*	4
COC(=O)CSc1nnc(-c2sc3ccccc3c2Cl)o1	·	0	·	·	4	-4
COc1ccc(NC(=O)Nc2ccc3c(c2)C(=O)N([C@H](C)CO)C[C@@H](C)[C@@H](CN(C)Cc2ccc(C(F)(F)F)cc2)OCCCC[C@@H](C)O3)cc1	·	·	44	?	·	·
COC(=O)c1ccc(/C=N/Nc2nc(C)c(C)s2)cc1	·	-2	-114	-108	-43	-2
CC(CCCC(C)(C)O)NC(=O)c1cc(COc2ccc3ncccc3c2)on1 (stereo not given)	90*	-2	30	0	10	-2
CCOC(=O)C1(Cc2ccc(Cl)cc2)CCN(C(C)Cc2ccc(O)c(OC)c2)CC1 (stereo not given)	92*	-1	29	-7	12	·
CC(C)c1nnc(NC(=O)c2nc(S(=O)(=O)Cc3ccccc3F)ncc2Cl)s1	·	·	0	-108	·	3
C[C@H]1CN([C@@H](C)CO)C(=O)c2cc(NS(=O)(=O)c3ccc(F)cc3)ccc2O[C@H]1CN(C)S(=O)(=O)c1ccc(F)cc1	·	·	7	58*[16.7 µM]	·	·
COc1cccc(O)c1CN1CCC(C(=O)Nc2ccc(Oc3cccnc3)cc2)CC1	29	-2	21	22	1	21
Cc1nc2c3cc(F)ccc3n(CCN3CCCCC3)c2s1	11	32*	-1	-28	-26	·
C[C@H](CO)N1C[C@H](C)[C@H](CN(C)C(=O)Nc2ccc(C(F)(F)F)cc2)Oc2ncc(-c3ccc(C#N)cc3)cc2C1=O	·	·	-9	·	·	·
C[C@@H]1CCCCO[C@@H](CN(C)CC2CCCCC2)[C@H](C)CN([C@H](C)CO)C(=O)c2cc(NC(=O)NC3CCCCC3)ccc2O1	·	·	12	70*[16.7 µM]	·	·
CCCC#Cc1ccc2c(c1)O[C@H](CN(C)S(=O)(=O)c1cccc(F)c1)[C@H](C)CN([C@@H](C)CO)S2(=O)=O	·	·	·	64*[16.7 µM]	·	·
CCC1C/C(=C\c2cccnc2)C(=O)/C(=C/c2cccnc2)C1 (stereo not given)	40	-26	89*	?	93*	·
C[C@H]1CN([C@@H](C)CO)S(=O)(=O)c2ccc(Br)cc2O[C@@H]1CN(C)C(=O)C1CCC1	·	·	·	24[16.7 µM]	·	·
C[C@H]1CN([C@@H](C)CO)C(=O)c2cc(C#CCc3ccccc3)cnc2O[C@H]1CN(C)C(=O)Cc1cccnc1	·	·	·	-36[16.7 µM]	·	·
COCC#Cc1cnc2c(c1)C(=O)N([C@H](C)CO)C[C@H](C)[C@H](CN(C)C(C)=O)O2	·	·	·	1[16.7 µM]	·	·
C[C@H]1CN([C@@H](C)CO)C(=O)Cc2cc(NC(=O)Nc3ccccc3)ccc2O[C@@H]1CN(C)C(=O)Nc1ccc(F)cc1	·	·	·	-7[16.7 µM]	·	·
O=C(CN1CC(c2ccccc2)CC1=O)N/N=C/c1cc(Br)ccc1O (stereo not given)	88*	-6	21	24	1	0
SMILES	Shn3 3UTR inh	N-glyco inh	PAX8 reporter	Env fusion inh	EBV LMP1 NFkB	NSD2 HMT inh
C=C1CCN([C@H](C(=O)Nc2ccc(OC)cc2)C(C)C)S(=O)(=O)c2ccccc21	-2	-2	-21	7	-3	·
O=C(C[C@H]1C=C[C@@H](NC(=O)Nc2ccccc2F)[C@@H](CO)O1)NCc1ccc(-c2ccccc2)cc1	·	·	·	84*[16.7 µM]	·	·
Cc1cc(C(=O)Nc2ccc3c(c2)C(=O)N(C)[C@H]2CC[C@H](CC(=O)NC4CCCC4)O[C@H]2CO3)no1	·	·	-5	-5[16.7 µM]	·	·
CN(C)c1ccc(NC(=S)Nc2ccc3c(c2)c(=O)n(C)n3-c2ccc(C(C)(C)C)cc2)cc1	56	-5	17	58*	·	7
Cc1ccc(-c2cc(-c3ccco3)c3c(N)c(C(=O)NN)oc3n2)cc1	-10	5	21	-3	31	1
CCCCS(=O)(=O)/C=C\C=C/S(=O)(=O)CCCC	96*	-18	·	·	92*	·
Clc1ccc(-c2csc3ncnc(NCCN4CCOCC4)c23)cc1	11	-10	2	63*	21	-1
CO[C@@H]1CN(C)C(=O)c2ccc(NC(=O)C3CC3)cc2OC[C@@H](C)N(C)C[C@@H]1C	·	·	-11	·	·	·
CN1C[C@H]2[C@@H](c3ccccc31)[C@H](CO)N2C(=O)Nc1ccccc1	·	·	-10	·	·	·
Cc1cc(=O)n2c3c(c4c(cc13)c(CN(C)C)cc(=O)n4C)OC2	-23	31*	104*	-15	-10	·
COC(=O)CSc1ncnc2scc(-c3ccccc3)c12	10	0	-11	-3	3	9
C[C@@H]1CCCCO[C@H](CN(C)C(=O)c2ccccc2)[C@@H](C)CN([C@@H](C)CO)C(=O)c2cc(NC(=O)Nc3ccc(F)cc3)ccc2O1	·	·	-5	2[16.7 µM]	·	·
CCOc1ccc(CCn2c(-c3ccco3)nc3ccccc3c2=O)cc1OCC	11	-16	·	62*	36	2
COc1cccc(/C=N/Nc2ccc(C(=O)O)cc2)c1O	92*	-20	108*	86*	83*	1
C=CCNC(=O)[C@H]1[C@@H]2C(=O)O[C@@H](c3ccccc3)[C@@H](c3ccccc3)N2[C@@H](c2ccccc2OCCO)[C@]12C(=O)Nc1ccc(C#CC3(O)CCCCCC3)cc12	·	·	99*	-60[16.7 µM]	·	·
c1ccc(-c2ccc(-c3nc(-c4ccccn4)no3)cc2)cc1	83*	-22	·	·	83*	-5
Cc1cccn2c(=O)c3cc(C(=O)NCCN4CCOCC4)c(=N)n(Cc4ccc(F)cc4)c3nc12	-6	-20	75*	30	0	-4

From PubChem BioAssay
